# Screening data: PubChem BioAssay, several laboratories
# A selection: hits, their analogues and other compounds. The true share with any hit is near 1%.
# EBNA-1 inh = EBNA-1 DNA-binding inhibitors, primary screen, biochemical, fluorescence polarization; inhibition, % at 14.8 µM; hit rate 0.34% among 300,000; AID 1950, 2009; in the data active = inhibition above about 28%
# ZTA counter = blocks Epstein-Barr virus ZTA, an EBNA-1 counter-screen; P03206; ZTA-DNA binding, fluorescence polarization; inhibition, % at 11 µM; hit rate 0.15% among 320,000; AID 2234; in the data active = inhibition above about 33%
# MEX-5 binding = MEX-5 zinc finger RNA-binding disruptors – biochemical, C. elegans, fluorescence polarization, MLPCN library, primary screen; MEX-5/FITC-TCR2 RNA binding; active compounds read low; activity score (negative = inhibition of binding), % at 10 µM; hit rate 0.38% among 300,000; AID 1832, 2009;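 active = inhibition past about -25% in most replicates, and total fluorescence under double the plate's negative control median, limit read from the data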;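 note: 0% = DMSO and -100% = 5 µM competing unlabeled TCR2 RNA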
# Target sequence (Q9XUB2 whole entry, looked up): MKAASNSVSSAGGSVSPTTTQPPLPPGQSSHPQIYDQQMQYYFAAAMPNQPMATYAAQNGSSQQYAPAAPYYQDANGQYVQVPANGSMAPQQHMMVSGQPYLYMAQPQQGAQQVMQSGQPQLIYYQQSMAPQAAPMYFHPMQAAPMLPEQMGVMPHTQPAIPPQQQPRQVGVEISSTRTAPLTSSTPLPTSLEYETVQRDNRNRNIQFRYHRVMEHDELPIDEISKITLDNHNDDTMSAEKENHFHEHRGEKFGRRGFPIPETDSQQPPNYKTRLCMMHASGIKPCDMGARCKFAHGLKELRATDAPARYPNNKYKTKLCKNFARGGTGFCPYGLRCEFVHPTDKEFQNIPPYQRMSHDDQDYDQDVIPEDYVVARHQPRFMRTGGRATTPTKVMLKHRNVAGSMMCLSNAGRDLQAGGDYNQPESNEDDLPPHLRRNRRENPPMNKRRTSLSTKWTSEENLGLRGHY
# EBV gp42 inh = Epstein-Barr virus gp42 inhibitors, primary screen, biochemical, uHTS, fluorescence polarization; hit rate 0.42% among 220,000; inhibition, % (tested at 21.74 µM); Fluorescence polarization binding assay, mP read-out; AID 1085, 2008; Glycoprotein 42 (Epstein-Barr virus (strain AG876)), Q1HVG2; in the data active = inhibition above about 50%
# EBNA-1 inh conf = EBNA-1 DNA-binding inhibitors, retest, confirmation, biochemical, fluorescence polarization, triplicate | shares compounds with EBNA-1 inh | Recombinant EBNA-1 DBD, Cy5-DNA fluorescence polarization | inhibition, % at 14.8 µM | hit rate 35% among 830;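 active = mean inhibition across replicates above a set limit taken from the earlier primary screen, cut at about 28% in these data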;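 note: plate controls were EBNA-1 protein with DMSO for no effect and wells lacking EBNA-1 for full effect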
# ZTA DNA inh trip = EBV Zta DNA binding inhibitors, counter-screen for EBNA-1 inhibitor project, biochemical, fluorescence polarization, triplicate; Zta-ZRE DNA binding, Cy5 fluorescence polarization; 830 tested, under 10 active; inhibition, % at 11.1 µM; shares compounds with EBNA-1 inh; AID 2328, 2010;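 active = mean inhibition over triplicates above a set limit taken from the primary EBNA-1 screen, cut at about 37% in these data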;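 note: purified full length Zta protein with Cy5 labeled ZRE DNA probe; 0% = Zta with DMSO and 100% = wells lacking Zta protein; inhibitors lower polarization by freeing the labeled DNA probe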
# * marks the source's active call; other numbers are inactive results; u = inconclusive; x = no result given; + = active, no number; ! = not active in a repeat.
SMILES,EBNA-1 inh,ZTA counter,MEX-5 binding,EBV gp42 inh,EBNA-1 inh conf,ZTA DNA inh trip
CCn1c(CSc2nnc3ccccn23)nc2cc(C(=O)O)ccc21,44.8*,30.0,-20.7,83.0*,44.4*,82.4*
CCn1c(SCC(=O)N2CCC(C)CC2)nc2c(c1=O)SCC2,9.1,11.9,3.4,x,x,x
Cc1cc(NC(=O)CSc2ccc(Cl)cc2)no1,-1.6,-12.3,-2.3,-11.2,x,x
Cc1ccccc1NC(=O)Cn1nc(C(=O)O)c2ccccc2c1=O,-2.3,0.6,2.2,x,x,x
C=CCn1ccc(=NC=C(C#N)C#N)c2ccccc21,3.6,6.2,-74.6*,-35.8,x,x
O=c1[nH]c2ccccc2c2nc3ccccn3c12,3.7,8.8,1.0,-10.2,x,x
CC(C)CNC(=S)N(Cc1ccco1)Cc1cc2cc3c(cc2[nH]c1=O)OCCO3,61.2*,7.1,2.6,-14.1,2.3,16.9
COc1ccc(N/C=C/C(=O)c2ccc3c(c2)OCO3)cc1OC,-0.2,-7.6,-34.1*,-7.2,x,x
Cc1cccc(N(Cc2ccccc2)C(=O)CSC(C)C(=O)Nc2cc(C)on2)c1 (stereo not given),-7.2,-7.9,-0.6,x,x,x
COc1ccc(/C(C)=N\Nc2nc(-c3ccccc3)cc(=O)[nH]2)cc1,41.7*,7.7,-0.2,-18.1,19.9,5.1
Cc1ccc(C2C=C(c3ccccc3)Nc3ncnn32)cc1 (stereo not given),0.8,-0.6,2.0,x,x,x
CC(C)Cc1nn2c(N)c(/C=C3\C=Nc4ccccc43)c(=O)nc2s1,-4.1,-10.2,-46.0*,-11.8,x,x
N=C1/C(=C\c2ccc(-c3ccc(C(=O)O)cc3)o2)C(=O)N=C2SC=C(c3ccccc3)N12,x,x,-1.3,61.1*,x,x
COc1ccc(/C=C2\C(=O)OCc3cc(OC)c(OC)cc32)cc1OC,-0.8,-8.5,0.5,-2.8,x,x
CCNC(=S)N(Cc1ccco1)Cc1cc2cc3c(cc2[nH]c1=O)OCCO3,-18.1,6.3,-2.1,11.4,x,x
O=C(CCn1cnc2ccccc2c1=O)Nc1nc(-c2ccc(Br)cc2)cs1,32.3*,16.0,0.9,-41.6,44.4*,25.6
O=C(N/N=C/c1ccc(-c2ccc(S(=O)(=O)Nc3ncccn3)cc2)o1)c1cc2ccccc2cc1O,32.3*,27.6,0.0,47.1,46.0*,40.9*
Cc1cccnc1NC(=O)c1ccc(S(=O)(=O)N2CCC(C)CC2)cc1,30.8*,18.0,1.9,x,4.3,2.5
CCNc1ccc(C(=O)OC(C(=O)NC(N)=O)C(C)C)cc1[N+](=O)[O-] (stereo not given),32.7*,-0.1,-0.9,-10.0,-10.6,-4.6
O=[N+]1C2=C(CCCC2)N([O-])C12CCCC2,0.4,11.5,0.6,-6.7,x,x
CCC(=O)Nc1nnc(SCC(=O)c2ccc3c(c2)Cc2ccccc2-3)s1,31.1*,5.9,-2.8,-7.8,21.1,0.8
CC(=O)Nc1ccc(S(=O)(=O)Nc2c(NC3CCCCC3)c3ccccc3oc2=O)cc1,32.3*,-12.2,0.4,x,-2.7,-0.4
O=C1c2cccc3c(N4CCCCC4)ccc(c23)C(=O)N1c1ccc(O)cc1,7.7,2.2,u,-7.0,x,x
COc1ccc(NC(=O)CN(C)C(=O)CCNS(=O)(=O)c2ccc(Br)cc2)cc1,7.7,-10.1,0.0,x,x,x
Cc1coc2cc3oc(=O)ccc3cc12,10.7,4.2,2.0,x,x,x
SMILES,EBNA-1 inh,ZTA counter,MEX-5 binding,EBV gp42 inh,EBNA-1 inh conf,ZTA DNA inh trip
O=C(CSc1nnc(-c2ccc(Br)cc2)o1)Nc1cccc(C(=O)O)c1,0.3,11.8,1.0,x,x,x
CCC1CCCCN1C(=O)CSc1nnc(CNC(=O)c2c(F)cccc2Cl)o1 (stereo not given),5.3,-6.0,x,x,x,x
O=C(Cn1nc(C(=O)O)c2ccccc2c1=O)Nc1nc(-c2ccccc2)cs1,31.5*,-1.8,-2.6,-7.0,30.2*,0.6
Cc1cccc(N2CCN(C(=O)CCS(=O)(=O)c3ccc4c(c3)NC(=O)CO4)CC2)c1C,-0.7,3.3,-0.4,x,x,x
CC(OC(=O)c1cnccn1)C(=O)c1ccccc1 (stereo not given),-0.1,6.6,2.5,x,x,x
CCn1c(COc2ccccc2C)nnc1SCC(=O)Nc1cc(C)on1,50.4*,-0.3,1.4,9.6,3.2,13.2
O=c1/c(=C\c2cc([N+](=O)[O-])cc([N+](=O)[O-])c2O)sc2nc3ccccc3n12,27.5*,7.0,x,18.6,28.3*,24.8
CC(CNC(=O)COc1ccc2c(c1)OCO2)c1ccccc1 (stereo not given),x,-8.9,x,x,x,x
COc1cccc(C2NC(=O)CCC2[N+](=O)[O-])c1OC (stereo not given),-8.7,-2.6,1.2,x,x,x
CCOc1ccc(N=Nc2c(=O)[nH]n3c(=O)c4c([nH]c23)CCCC4)cc1,-10.3,-2.1,u,-12.2,x,x
Cc1csc(NC(=O)CSc2nnc(NC(=O)C3CC(=O)N(c4ccccc4)C3)s2)n1 (stereo not given),-7.8,9.0,-2.5,0.3,x,x
CC(=O)Nc1ccc(NC(=O)c2cc(=O)c3cc(C)c(C)cc3o2)cc1,72.6*,0.3,1.1,x,34.7*,1.9
COc1ccc(C(NC(=O)c2cc(OC)ccc2OC)c2ccccc2)cc1 (stereo not given),-1.5,7.0,2.5,x,x,x
O=C(N/N=C/c1cc(Cl)ccc1O)c1ccc(Br)cc1,-11.3,0.3,x,-91.3,x,x
Cc1cc2c(Nc3ccc(C(=O)O)cc3)ncnc2s1,97.1*,14.2,0.1,x,-9.4,-12.0
COc1ccc(NC(=O)c2cc(-c3cc(Cl)ccc3O)n[nH]2)c(OC)c1,32.8*,23.2,-8.6,x,19.2,2.6
COc1ccc(-n2c(SCC#N)nc3c(sc(=S)n3-c3ccccc3)c2=O)c(OC)c1,5.8,4.2,-0.5,x,x,x
Cc1ccc(Nc2nc(Oc3ccc(OCc4ccccc4)nn3)nc(N3CCOCC3)n2)cc1,32.4*,-6.4,3.7,-5.7,2.8,-4.7
CN(CCC#N)C(=O)COC(=O)c1c2c(nc3ccccc13)/C(=C/c1ccco1)CC2,11.1,-1.9,-23.7,95.2*,x,x
CC(=O)Nc1ccc(S(=O)(=O)Nc2ccc(S(=O)(=O)Nc3ncccn3)cc2)cc1,82.4*,8.1,0.3,x,6.5,8.1
O=C(Cn1cnc2ccccc2c1=O)Nc1nc2ccccc2s1,45.2*,5.3,1.5,-23.1,54.8*,1.6
CC(=O)Nc1ccc(NC(=O)C(C)OC(=O)CNC(=O)c2ccc(-c3ccccc3)cc2)cc1 (stereo not given),21.5,8.5,2.8,x,x,x
